Assay outcomes as filed in PubChem BioAssay.
NFkB transloc pot: enhances IL-1B driven NFkB nuclear translocation. HUVEC IL-1B NFkB p65 nuclear translocation imaging. activation, % at 2 µM. hit rate 0.3% among 94,000. AID 819;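 active means activation above 40%, about the mean plus 3 SD, also judged a hit on visual image review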;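 further: percent activation is computed from the nuclear over cytoplasmic p65 intensity ratio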
HUVEC tox IL1B: toxic to HUVEC cells under IL-1B stimulation; hit rate 0.41% among 94,000; AID 845; cell count reduction, % at 2 µM; HUVEC cell count loss, Hoechst imaging, IL-1B stimulated;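 active means cell count reduction more than 3 SD above the screen-wide mean, cut at about 70% in these data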;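 further: normalized per plate to untreated control cells as the no-loss baseline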
sEH inh: inhibitors of human soluble epoxide hydrolase; recombinant human sEH enzymatic activity assay; inhibition, % at 2 µM; hit rate 0.34% among 91,000; AID 707; in the data active means inhibition above about 80%
NFkB transloc inh: blocks IL-1B driven NFkB nuclear translocation in HUVEC cells | HUVEC IL-1B NFkB p65 nuclear translocation imaging | inhibition, % at 2 µM | hit rate 0.43% among 94,000;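 active means inhibition above about 30% together with a positive call from visual inspection of the well image, limit read from the data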;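 further: nuclear over cytoplasmic p65 intensity ratio measured by imaging; 0% = IL-1B stimulated DMSO wells and 100% = unstimulated DMSO wells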
sEH activator: soluble epoxide hydrolase (human) activation | P34913 | purified human sEH enzymatic activity, activator screen | activation, % at 2 µM | hit rate 0.04% among 91,000; in the data active means activation above about 37%
Cav32 inh: human Cav3.2 channel inhibition, primary screen. O95180. Cav3.2-expressing cells, Fluo-4 calcium fluorescence FDSS; stronger effect = lower value. B-score at 10 µM. hit rate 4% among 100,000. AID 449739;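 active means single-dose well whose peak fluorescence ratio is a statistical outlier from its plate by either plate-standardised score or position-corrected B-score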
Active calls of the source: *. A selection: hits, their analogues and other compounds. The true share with any hit is near 4.6%.

For CCOC(=O)CSc1nnc(CNc2cccc(Cl)c2)n1-c1ccccc1 the results were NFkB transloc pot 1, HUVEC tox IL1B -5, NFkB transloc inh -1 and Cav32 inh -5.6*.
COc1ccc(S(=O)(=O)NN=C2CCCC2)cc1 was read as NFkB transloc pot 6, HUVEC tox IL1B -11, sEH inh -2, NFkB transloc inh -6, sEH activator 0 and Cav32 inh -0.76.
`Cc1cc(NC(c2ccc(Cl)cc2)c2ccc3cccnc3c2O)no1` (centres undefined) gave NFkB transloc pot 0, HUVEC tox IL1B 2, sEH inh -4, NFkB transloc inh 0, sEH activator 3 and Cav32 inh -4.1*.
`Cc1nn2c(N3CCOCC3)c3c(nc2c1-c1ccccc1)CCCC3` gave NFkB transloc pot 26, HUVEC tox IL1B 19, sEH inh -8, NFkB transloc inh -26, sEH activator 8 and Cav32 inh 2.7.
For O=C(CSc1nc2ccccc2n1Cc1ccccc1)N/N=C/c1ccco1 the results were NFkB transloc pot 10, HUVEC tox IL1B -21, sEH inh 1, NFkB transloc inh -10, sEH activator 1 and Cav32 inh -4*.
`COc1ccc2[nH]cc(S(=O)(=O)c3ccc(F)cc3)c(=O)c2c1` gave NFkB transloc pot 3, HUVEC tox IL1B 9, sEH inh -8, NFkB transloc inh -3, sEH activator 7 and Cav32 inh 0.27.
`C[C@H](NC(=O)c1[nH]cnc1C(=O)Nc1ccccc1)C(=O)OC(C)(C)C` gave Cav32 inh 0.22.
`O=C(c1ccncc1)c1ccc(Br)cc1` gave NFkB transloc pot 14, HUVEC tox IL1B -64, sEH inh 2, NFkB transloc inh -14, sEH activator 0 and Cav32 inh -2.6.
Cc1ccccc1NC(=O)c1sc2nc3c(c(-c4ccco4)c2c1N)CCCC3 was read as NFkB transloc pot -28, HUVEC tox IL1B 10, sEH inh -14, NFkB transloc inh 28, sEH activator 16 and Cav32 inh -4.2*.
Screening CC1(C)Cc2c(c(N3CCOCC3)nc3sc4c(NCc5ccco5)nnnc4c23)CS1 returned NFkB transloc pot 1, HUVEC tox IL1B -92, sEH inh 9, NFkB transloc inh -1, sEH activator -8 and Cav32 inh 1.3.
For COc1ccc2o/c(=N\O)c(C(=O)Nc3ccccc3OC)cc2c1 the results were NFkB transloc pot -8, HUVEC tox IL1B 76*, sEH inh 8, NFkB transloc inh 8, sEH activator -10 and Cav32 inh -0.74.
For CC(C)N(C(=O)CSc1nc2ccccc2n1Cc1ccc(F)cc1)C(C)C the results were NFkB transloc pot 3, HUVEC tox IL1B 9, sEH inh -11, NFkB transloc inh -3, sEH activator 10 and Cav32 inh -6.3*.
For O=C(O)c1cccc(NS(=O)(=O)c2ccc3nnn(O)c3c2)c1 the results were NFkB transloc pot -3, HUVEC tox IL1B -16, sEH inh 8, NFkB transloc inh 3, sEH activator -7 and Cav32 inh 0.015.
Screening Cn1nc(-c2ccc(C(=O)NCC3CCCO3)cc2)c2ccccc2c1=O (centres undefined) returned NFkB transloc pot -6, HUVEC tox IL1B 90*, sEH inh 1, NFkB transloc inh 6, sEH activator -4 and Cav32 inh -0.27.
For CNC(=O)C1CC(=O)N(c2ccc(C)cc2)C1 (centres undefined) the results were NFkB transloc pot 2, HUVEC tox IL1B -81, sEH inh 14, NFkB transloc inh -2, sEH activator -13 and Cav32 inh -3.8*.
For CC(C)Sc1oc(-c2ccco2)nc1S(=O)(=O)c1ccc(F)cc1 the results were NFkB transloc pot 10, HUVEC tox IL1B -56, sEH inh 5, NFkB transloc inh -10, sEH activator -7 and Cav32 inh -5.3*.
Screening CCC(=O)NC(C)c1nc2ccccc2n1C (centres undefined) returned Cav32 inh -0.024.
Screening COc1ccc(C(=O)O)cc1Nc1cc(C)nc2ncnn12 returned NFkB transloc pot 14, HUVEC tox IL1B -34, sEH inh 3, NFkB transloc inh -14, sEH activator -1 and Cav32 inh 0.73.
For C=CCOc1nc2c(c(=O)n(C)c(=O)n2C)n1C the results were NFkB transloc pot 1, HUVEC tox IL1B 85*, sEH inh -5, NFkB transloc inh -1, sEH activator 3 and Cav32 inh 0.69.
`COc1cccc(Nc2nc(=O)[nH]nc2C)c1` gave NFkB transloc pot -18, HUVEC tox IL1B 83*, sEH inh -8, NFkB transloc inh 18, sEH activator 6 and Cav32 inh -0.014.
For Cc1ccc(Cn2c(SCC(=O)N/N=C/c3ccc(C)o3)nc3ccccc32)cc1 the results were NFkB transloc pot 8, HUVEC tox IL1B 6, sEH inh -4, NFkB transloc inh -8, sEH activator 4 and Cav32 inh -10*.
Screening COc1ccc2c(C(F)(F)F)cc(=O)oc2c1C returned NFkB transloc pot -4, HUVEC tox IL1B 5, sEH inh 5, NFkB transloc inh 4, sEH activator -6 and Cav32 inh -0.051.
O=C(NC1CCCCC1)N1CCSC1=Nc1ccccc1 was read as NFkB transloc pot -7, HUVEC tox IL1B -33, NFkB transloc inh 7 and Cav32 inh -4*.
CC(C)(C)C(=O)c1no[n+]([O-])c1/C(=N/O)C(C)(C)C was read as NFkB transloc pot -7, HUVEC tox IL1B -25, sEH inh -14, NFkB transloc inh 7, sEH activator 13 and Cav32 inh -7.9*.
Screening C=CCOC(=O)C1=C[C@H](c2cn(C(C)=O)c3ccccc23)C[C@H](OCc2ccc(CO)cc2)O1 returned Cav32 inh -0.75.
For O=[N+]([O-])c1ccc(N2N=C(c3ccco3)CC2c2ccccc2)cc1 (centres undefined) the results were NFkB transloc pot -2, HUVEC tox IL1B 2, sEH inh 2, NFkB transloc inh 2, sEH activator 2 and Cav32 inh -5*.
For COc1ccc(NC(=O)CSc2nnc(Cc3cccn3C)n2-c2ccc(F)cc2)cc1OC the results were NFkB transloc pot -11, HUVEC tox IL1B 18, sEH inh -6, NFkB transloc inh 11, sEH activator 6 and Cav32 inh -1.7.
Screening CCOC(=O)Cn1nnnc1C(CC)N(Cc1cccs1)Cc1cc2ccc(OC)cc2[nH]c1=O (centres undefined) returned NFkB transloc pot -5, HUVEC tox IL1B 21, sEH inh -4, NFkB transloc inh 5, sEH activator 2 and Cav32 inh -3.7*.
`CN(C)S(=O)(=O)c1ccc(Nc2ccc(-c3ccc4c(c3)OCCO4)nn2)cc1` gave NFkB transloc pot -4, HUVEC tox IL1B -1, sEH inh 8, NFkB transloc inh 4, sEH activator -8 and Cav32 inh 0.055.
`CN1/C(=C\C(=O)CN2C(=O)NC3(CCCCCC3)C2=O)C(C)(C)c2ccccc21` gave NFkB transloc pot 13, HUVEC tox IL1B -90, sEH inh 5, NFkB transloc inh -13, sEH activator -4 and Cav32 inh -4.2*.
